# Measured values as given in PubChem BioAssay (NCATS).
# Results filed as inconclusive are left out. Where a call stands in place of a potency, no number is given. Active and inactive are the calls of the source. Calls follow the shape of the dose curve; as a rule, active = well fitted cell-killing curve with a large enough effect; inconclusive = small, poorly fitted or top-dose-only effect, or effect the other way; inactive = flat fitted curve, though single readings scatter.
# Test system: Tov-21-G
# Assay: Primary qHTS to identify gynecologic anti-cancer compounds using libraries of approved drugs and bioactive compounds (AID 1345084); also: nearly all actives have a fitted effect of over 55% in size
# Settings: Gynecologic cancer cell panel viability, ATPlite luminescence, 48 h; series mostly up to 57.5 µM
# In short: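 Luminescence from the ATPlite ATP-monitoring reagent indicates viable cell number; lower signal means cytotoxicity. Cells received compound 16 h after seeding and were exposed for 48 h across five concentrations.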
# Potency is read from the fitted curve at half-maximal effect.
row,SMILES,Potency
1,CCN(CC)C(=O)/C(C#N)=C/c1cc(O)c(O)c([N+](=O)[O-])c1,inactive
2,CCOc1ccc(Cc2nccc3cc(OCC)c(OCC)cc23)cc1OCC,inactive
3,CCCCCCCCCCCCCCCC[N+](C)(C)CC,10 µM (active)
4,CN(C)CC/C=C1\c2ccccc2Sc2ccc(Cl)cc21,inactive
5,CCCCCCCCCCOCC(O)CN (configuration not stated),inactive
6,OC[C@H]1O[C@@H](n2cnc3c(=S)nc[nH]c32)[C@H](O)[C@@H]1O,0.891 µM (active)
7,O=C1[C@H]2CCCC[C@H]2C(=O)N1CCCCN1CCN(c2nsc3ccccc23)CC1,inactive
8,Cc1cccc(C)c1NC(=O)CN1CCN(CCCC(c2ccc(F)cc2)c2ccc(F)cc2)CC1,inactive
9,COc1cc2c(cc1OC)C(C(C(=O)N(CCc1ccc(OC)c(OC)c1OC)CCc1ccc(OC)c(OC)c1OC)c1ccccc1)=NCC2 (configuration not stated),inactive
10,CC(=O)N(O)CCCCCNC(=O)CCC(=O)N(O)CCCCCNC(=O)CCC(=O)N(O)CCCCCN,inactive
11,COCc1c(C(C)C)nc(C(C)C)c(/C=C/[C@@H](O)C[C@@H](O)CC(=O)O)c1-c1ccc(F)cc1,7.08 µM (active)
12,CC(C)(C)CC(C)(C)c1ccc(O)c(Cc2ccc(Cl)cc2Cl)c1,inactive
13,CCOc1ccc2nc3cc(N)ccc3c(N)c2c1,inactive
14,CC(C)=CCC1C(=O)N(c2ccccc2)N(c2ccccc2)C1=O,inactive
15,Oc1c(Cl)cc(Cl)cc1Sc1cc(Cl)cc(Cl)c1O,inactive
16,CN1CCC(=C2c3ccccc3Sc3ccccc32)CC1,inactive
17,CC(Cc1cccc(C(F)(F)F)c1)NCCOC(=O)c1ccccc1 (configuration not stated),inactive
